VACV mCherry inh – vaccinia inhibition (mCherry reporter) | AID 720579 | Vaccinia virus mCherry reporter infection, fluorescence | Potency, µM (highest dose often 36.5 µM), inactives show at the top dose activity change, negative = inhibition, actives largely listed as inhibitors | actives 0.63% (n = 310,000); calls by dose curve; tested in A549 cells; note: potency is the fitted concentration of half-maximal effect; nearly all actives have a fitted effect of over 35% in size
Tb PYK inh – blocks Trypanosoma brucei pyruvate kinase; Potency, µM (highest dose often 76.8 µM), for the others: top-dose activity, negative = inhibition, usual class: inhibitors; actives 0.12% (n = 410,000); TbPYK enzyme, Kinase-Glo Plus ATP luminescence, 45 min; Q57TT1; note: potency is the fitted concentration of half-maximal effect; nearly all actives have a fitted effect of over 50% in size
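Enzyme and substrate buffer are dispensed first and compound is pin-transferred. ADP at 130 uM final then starts the reaction, which runs 45 min at room temperature. Detection reagent is added for 10 min before luminescence is imaged.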
HCMV antiviral – blocks human cytomegalovirus replication; actives 4.5% (n = 410,000); HFF cells, HCMV-luciferase reporter, 72 h; active compounds read low; AID 1259415; activity change, negative = inhibition, % at 57.5 µM; in the data active = activity change below about -60%; inconclusive = no clear call, values can overlap the other calls; inactive = above about -39%
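Compounds were evaluated in HFFs infected with an HCMV luciferase reporter virus (MOI 1 PFU/cell). Luciferase in lysates collected 72 h post infection served as the replication measure.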
VACV Venus inh – vaccinia inhibition (Venus reporter); Potency, µM (highest dose often 36.5 µM), inactives show at the top dose activity change, negative = inhibition, actives largely listed as inhibitors; AID 720580; Vaccinia virus Venus reporter expression, fluorescence; actives 0.46% (n = 330,000); calls by dose curve; tested in A549 cells; note: potency is the fitted concentration of half-maximal effect; nearly all actives have a fitted effect of over 30% in size
LmPK inhibitor – inhibitors of Leishmania mexicana pyruvate kinase; Q27686; purified LmPK, Kinase-Glo ATP luminescence, 1 h; Potency, µM (series often up to 57.5 µM), for the others: top-dose activity change, negative = inhibition, hits mostly inhibitors; actives 0.37% (n = 290,000); note: potency is the fitted concentration of half-maximal effect
Target sequence (Q27686 whole entry, looked up): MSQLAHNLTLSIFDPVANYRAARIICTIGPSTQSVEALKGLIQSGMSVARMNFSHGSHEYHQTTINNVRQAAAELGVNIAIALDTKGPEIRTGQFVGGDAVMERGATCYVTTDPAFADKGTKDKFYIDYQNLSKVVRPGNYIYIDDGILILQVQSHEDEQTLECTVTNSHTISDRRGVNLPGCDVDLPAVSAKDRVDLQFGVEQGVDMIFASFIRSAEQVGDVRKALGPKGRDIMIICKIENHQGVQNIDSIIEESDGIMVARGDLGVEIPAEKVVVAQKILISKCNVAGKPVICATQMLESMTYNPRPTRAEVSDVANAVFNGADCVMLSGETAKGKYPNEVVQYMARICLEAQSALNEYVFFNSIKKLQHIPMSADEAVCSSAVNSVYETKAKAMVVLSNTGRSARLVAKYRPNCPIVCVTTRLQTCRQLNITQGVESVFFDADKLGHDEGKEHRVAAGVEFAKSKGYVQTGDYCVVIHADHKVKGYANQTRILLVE
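Purified LmPK (0.1 nM) with 0.5 mM PEP and 0.1 mM ADP in imidazole buffer pH 7.2 with MgCl2/KCl, 1 h at room temperature. ATP formed was read by luciferase luminescence and normalized to no-enzyme and uninhibited controls.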
* marks the source's active call; other numbers are inactive results; i = inactive; ? = inconclusive; · = no result shown; + = active, no number; ! = a repeat was not active. Rows were chosen to be rich in hits. Some 5% of all compounds tested hit in one or more screens of this group. Unless noted, calls come from the whole dose curve; as a rule, active = well fitted curve in the direction sought with a large enough effect; inconclusive = small, poorly fitted or top-dose-only effect, or another doubt; inactive = no such curve, though single readings can be large; an effect the other way counts as inactive or inconclusive. % is set by controls: 0 for no effect and ±100 for the full control effect.

SMILES	VACV mCherry inh	Tb PYK inh	HCMV antiviral	VACV Venus inh	LmPK inhibitor
O=C(c1cc(COc2ccc(F)cc2Cl)on1)N(Cc1ccncc1)CC1CCCO1 (stereo unspecified)	i	-2%	-61*	-13%	9%
CN(Cc1ccccc1)S(=O)(=O)c1ccc2[nH]cc(C(=O)NCC3CCCO3)c(=O)c2c1 (stereo unspecified)	-26%	-13%	-107*	?	13%
Cc1onc(-c2ccccc2)c1C(=O)OCC(=O)N(C)c1c(N)n(Cc2ccccc2)c(=O)[nH]c1=O	-13%	-17%	6	-13%	·
Cc1cc2nc(-c3ccc[nH]c3=O)[nH]c2cc1C	-4%	?	58	-22%	11µM*
O=C(CCl)NC1CCCc2ccccc21 (stereo unspecified)	?	-1%	-109*	?	-3%
CCC(=O)N1CCN(c2ccc(Cl)cc2NC(=O)c2ccc3c(c2)OCCO3)CC1	·	6%	-61*	·	7%
CC(Sc1nc(N2CCCCC2)c2c(c1C#N)CCCC2)C(=O)O (stereo unspecified)	1%	0%	-25	-4%	-2%
COc1ccc(NC(=O)c2ccc(S(=O)(=O)N3CCCCCC3)cc2)c(OC)c1	i	4%	17	-12%	10%
CCC(C)Sc1cccc(-c2nc3cc(C)ccn3c2NC2CCCCC2)c1 (stereo unspecified)	7.9µM*!	-1%	6	?	·
COC(=O)C1=C(C(=O)OC)[C@]2([C@H]3C/C=C\CN[C@@H](Cc4ccccc4)C(=O)N3Cc3ccccc3)C=C[C@H]1O2	-11%	·	·	-27%	·
CC1=C(C(=O)OCC(C)C)C(c2ccsc2)C2=C(CCCC2=O)N1 (stereo unspecified)	-1%	-1%	-78*	-16%	2%
N#Cc1cc(Oc2ccccc2)c(-n2nnc3ccccc32)cc1C#N	·	3%	20	·	3%
CCOC(=O)[C@]12CCCC=C1N(Cc1ccccc1)C(=O)[C@H](CC(=O)NCc1ccc(OC)c(OC)c1)C2	?	·	-3	?	·
O=Cc1cc2ccccc2nc1SCc1ccc(Cl)c(Cl)c1	-8%	-1%	-92*	-3%	2%
COc1cc([N+](=O)[O-])ccc1NC(=O)Nc1cnccn1	·	10%	-61*	·	-7%
CCOC(=O)Cc1csc(NC(=O)Nc2cccc(Cl)c2)n1	-9%	-3%	-60*	-2%	-2%
CCC[C@@H](OS(N)(=O)=O)[C@@H](Cc1ccccc1)C(=O)OCC	i	0%	11	-16%	1%
COc1ccc(S[C@]2(C(=O)N3CCCC3)CC(=O)N(c3ccccc3)[C@@H]2c2ccc(OC)cc2)cc1	·	·	-25	·	·
C=CCSc1nsc(NC(=O)Nc2ccc(F)cc2)n1	-25%	-14%	-103*	?	-5%
Cc1ccc(S(=O)(=O)n2ccc3c(OCCOCCNCc4ccc(F)cc4)cccc32)cc1	?	-6%	-101*	?	0%
CC1CCN(S(=O)(=O)c2cccc(C(=O)N(Cc3ccccc3)c3ccccn3)c2)CC1	-3%	2%	-66*	5%	7%
CC1(C)Oc2ccc3ccc(=O)oc3c2/C(=C/NCCN/C=C2\C(=O)C(C)(C)Oc3ccc4ccc(=O)oc4c32)C1=O	·	·	·	·	7%
O=S(=O)(NC1c2cccc3cccc(c23)C1Sc1ncccn1)c1ccc(Cl)cc1 (stereo unspecified)	?	-6%	-72*	?	1%
CNc1nc(N)nc(OC(C(F)(F)F)C(F)(F)F)n1	·	-1%	30	·	9%
COC(=O)c1cn(NC(=O)c2cc([N+](=O)[O-])ccc2F)c(=O)c2ccccc12	-26%	3%	-97*	-23%	-1%
SMILES	VACV mCherry inh	Tb PYK inh	HCMV antiviral	VACV Venus inh	LmPK inhibitor
Cc1cc(C)n2c(Nc3c(C)cccc3C)c(-c3ccccn3)nc2n1	?	4%	-69*	5%	·
O=C(Nc1cccc(C(=O)NC2CC2)c1)c1ccc(Cl)c(S(=O)(=O)N2CCOCC2)c1	·	2%	-22	·	·
Cc1nc2cc(-c3ccccc3)nn2c(C)c1CCC(=O)NCCc1ccccc1	-13%	3%	-16	-6%	·
O=S(=O)(Nc1ncccn1)c1ccc(NC(=S)Nc2ccccc2Cl)cc1	·	-11%	-13	·	3%
Cc1sc(NC(=O)COc2cccc(-n3cnnn3)c2)c(C#N)c1C	·	-2%	-62*	·	1%
CC(=O)Oc1ccccc1C(=O)C=Cc1cccc([N+](=O)[O-])c1	14µM*	7%	-77*	?	·
O=C(NC1CCCCC1)c1ccccc1NC(=S)NC(=O)C1CCC1	i	-30%	-62*	-5%	0%
Cc1ccc(C(=O)Nc2ccc3c(c2)OCO3)o1	-4%	?	146	2%	18µM*
Cc1[nH]c2ccccc2c1C1(O)C(=O)N(Cc2ccc(Cl)cc2)c2ccccc21 (stereo unspecified)	-8%	-3%	-99*	-9%	·
COC(=O)C1=C(C)N(Cc2ccc(C(F)(F)F)cc2)C(=NCc2ccc3c(c2)OCO3)NC1c1ccccc1 (stereo unspecified)	·	·	-100*	·	·
C=CCC[C@H](Cc1ccc(F)cc1)C(=O)OC[C@@H](Cc1c[nH]c2ccccc12)NC(=O)[C@H](CC=C)CC(=O)N(CCO)Cc1ccccc1	?	3%	39	10µM*	·
CCN1CCN(Cc2ccc(NC(=O)c3ccc(C)c(NC(=O)N4CCNC4=O)c3)cc2C(F)(F)F)CC1	?	-7%	-94*!	?	3%
CCCN(CCC)CCNC(=O)C1CCCN(S(=O)(=O)c2ccc3c(c2)oc(=O)n3C)C1 (stereo unspecified)	-5%	-2%	31	-1%	1%
CC(C)(C)c1ccc(O)c(N=Cc2cc3c(cc2[N+](=O)[O-])OCO3)c1	-6%	?	?	-14%	1.6µM*

Assay outcomes (PubChem)
